High-throughput results: PubChem, National Center for Advancing Translational Sciences (NCATS)
Rows were chosen to be rich in hits. Some 8.7% of all compounds tested hit in one or more screens of this group.
HP1b chromo inh – HP1-beta chromodomain-methylated histone interaction inhibition | P83916 | AlphaScreen HP1-beta / biotin-H3K9me3 peptide binding | Potency, µM (highest dose often 114 µM), for the others: at the highest dose activity change, negative = inhibition, hits mostly inhibitors | 390,000 compounds, 0.56% hits | AID 540317; also: nearly all actives have a fitted effect of over 70% in size
Target sequence (P83916 whole entry, looked up): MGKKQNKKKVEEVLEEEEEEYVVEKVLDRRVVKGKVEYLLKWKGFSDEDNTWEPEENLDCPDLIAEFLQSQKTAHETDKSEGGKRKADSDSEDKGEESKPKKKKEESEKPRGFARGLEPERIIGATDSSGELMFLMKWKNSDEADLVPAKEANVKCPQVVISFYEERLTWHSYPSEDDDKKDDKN
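HP1-beta protein (50 nM final) preincubated 30 min at room temperature with biotinylated H3(1-18)K9me3 peptide (50 nM) in PBS pH 7.4, 0.01% Tween-20, then compound added for 30 min. AlphaScreen streptavidin donor/nickel chelate acceptor beads (10 ug/mL final), 30 min dark, luminescence read.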
G9a block – inhibitors of human histone lysine methyltransferase G9a; 350,000 compounds, 8.8% hits; Potency, µM (doses to about 102 µM), inactives show at the highest dose activity, negative = inhibition, usual class: inhibitors; AID 504332; G9a H3K9 monomethylation, AlphaScreen, 2 h; also: % is scaled to controls: 0 for no effect and ±100 for the full control effect; nearly all actives have a fitted effect of over 75% in size
Target sequence (Q96KQ7 913-1193 limits assumed): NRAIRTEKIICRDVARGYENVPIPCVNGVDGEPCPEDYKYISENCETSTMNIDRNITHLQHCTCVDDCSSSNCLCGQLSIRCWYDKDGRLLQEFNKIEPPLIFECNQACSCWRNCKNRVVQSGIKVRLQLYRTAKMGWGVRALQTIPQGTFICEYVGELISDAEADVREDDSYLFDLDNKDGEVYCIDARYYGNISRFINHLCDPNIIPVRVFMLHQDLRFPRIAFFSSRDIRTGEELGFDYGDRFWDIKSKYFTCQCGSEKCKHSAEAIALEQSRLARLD
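G9a (20 nM) preincubated 15 min RT with compounds, then 500 nM biotinylated H3K9 peptide and 20 uM SAM added; 2 h RT reaction. Monomethyl-H3K9 product detected by AlphaScreen with anti-H3K9me1 antibody, streptavidin donor and anti-rabbit IgG acceptor beads.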
Sfp PPTase inh – blocks B. subtilis Sfp PPTase activity; Biochemical Sfp PPTase activity, qHTS; Potency, µM, for inactives: largest response in the series, negative = inhibition, usual class: inhibitors; 310,000 compounds, 3.5% hits; AID 1490;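 also: the enzyme is Sfp with the accession as filed and its product quenches rhodamine fluorescence; 0% = enzyme reaction without inhibitor and -100% = no enzyme wells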
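Fluorescence-quenching assay: 15 nM Sfp-PPTase preincubated 15 min at room temperature with compound, then 5 uM rhodamine-CoA and 12.5 uM BHQ-2-labelled YbbR peptide added. Fluorescence (ex 525/em 598 nm) read at start and after 30 min; difference gives rate.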
BAZ2B block – inhibitors of human BAZ2B bromodomain; Q9UIF8; Potency, µM (highest dose often 114 µM), without a hit: at the highest dose activity change, negative = inhibition, actives largely listed as inhibitors; 360,000 compounds, 4.4% hits; AlphaScreen BAZ2B-H3K14Ac peptide displacement; also: % is scaled to controls: 0 for no effect and ±100 for the full control effect; nearly all actives have a fitted effect of over 60% in size
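BAZ2B 50 nM plus b-H3(5-23)K14Ac 50 nM, PBS pH 7.4/0.01% Tween-20, 30 min RT; compound added (max 110 uM), 30 min RT; streptavidin donor/Ni-chelate acceptor beads 10 ug/mL final, 20 min dark; AlphaScreen read.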
JMJD2A Tudor – blocks the human JMJD2A Tudor domain | 390,000 compounds, 4.4% hits | O75164 | AID 504339 | Potency, µM (doses to about 114 µM), without a hit: at the highest dose activity change, negative = inhibition, usual class: inhibitors | AlphaScreen JMJD2A-Tudor / H3K4me3 peptide binding; also: % is scaled to controls: 0 for no effect and ±100 for the full control effect; nearly all actives have a fitted effect of over 50% in size
ALOX12 inh – ALOX12 (human) lipoxygenase inhibition | 580,000 compounds, 1.1% hits | AID 1671190 | P18054 | Potency, µM (doses to about 108 µM), for inactives: top-dose activity change, negative = inhibition, actives largely listed as inhibitors | purified 12hLO, xylenol orange hydroperoxide absorbance; also: % is scaled to controls: 0 for no effect and ±100 for the full control effect
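Hydroperoxide product was detected by ferrous iron/xylenol orange as the 573 to 405 nm absorbance ratio. Arachidonic acid at 40 uM (final) was turned over for 30 min at room temperature by 150 nM human 12hLO, pH 7.0 Hepes buffer, after 15 min compound preincubation.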
* hit, by the source's call; ! = not confirmed by another sample; [ ] = remark or other dose. Calls follow the shape of the dose curve; as a rule, active = well fitted curve in the direction sought with a large enough effect; inconclusive = small, poorly fitted or top-dose-only effect, or another doubt; inactive = no such curve, though single readings can be large; an effect the other way counts as inactive or inconclusive. Potency is read from the fitted curve at half-maximal effect.

For CCCC(=O)N1CCC(N2C(=O)C3(CCCCC3)C2c2ccncc2)CC1 (stereo unspecified) the results were ALOX12 inh 29%.
Screening COc1ccc(OCC(=O)N/N=C/c2ccc(N(C)C)cc2)cc1 returned HP1b chromo inh 2%, G9a block 45µM*, Sfp PPTase inh -2%, BAZ2B block inconclusive, JMJD2A Tudor -34% and ALOX12 inh -20%.
Cc1ccc(NC(=S)Nc2ccccc2)nc1 was read as ALOX12 inh 22µM*.
For Oc1ccc2[nH]cnc2c1CN1CCCCC1 the results were HP1b chromo inh 24%, G9a block 5.6µM*, Sfp PPTase inh -18%, BAZ2B block 11%, JMJD2A Tudor 4% and ALOX12 inh 272%.
Screening O=C1CCSc2c1cccc2C(=O)NCC1CCN(Cc2ccc(F)cc2)CC1 returned ALOX12 inh 11%.
`COc1ccc(C)c2sc(N(CCN(C)C)C(=O)c3ccc(S(=O)(=O)N(C)c4ccccc4)cc3)nc12` gave ALOX12 inh -3%.
Screening FC(F)(F)c1cc(-c2ccco2)nc2c(-c3cccc(Cl)c3)cnn12 returned ALOX12 inh 1%.
For CCOc1ccc(NC(=O)COc2ccc(C)c(C)c2)c2cccnc12 the results were ALOX12 inh 64%.
COc1ccc(C2C=C(c3ccccc3)Nc3nc(NC(C)=O)nn32)cc1 (stereo unspecified) was read as HP1b chromo inh 27%, G9a block inconclusive, Sfp PPTase inh -7%, BAZ2B block 50µM*!, JMJD2A Tudor -10% and ALOX12 inh inconclusive.
For O=C(Nc1ccccc1F)C1CCCN(S(=O)(=O)c2ccccc2)C1 (stereo unspecified) the results were HP1b chromo inh -5%, G9a block 6%, Sfp PPTase inh -5%, BAZ2B block -3%, JMJD2A Tudor 13µM* and ALOX12 inh -4%.
`CC1(C)C(c2ccccc2)=NC(c2ccc(Br)cc2)N1O` (stereo unspecified) gave HP1b chromo inh 38%, Sfp PPTase inh 3%, BAZ2B block -13%, JMJD2A Tudor -9% and ALOX12 inh 7.9µM*.
`CC(=O)Nc1ccc(NC(=O)C(C)OC(=O)C2(c3ccc(Cl)cc3)CCCC2)cc1` (stereo unspecified) gave HP1b chromo inh 20%, G9a block 50µM*, Sfp PPTase inh 9%, BAZ2B block -24%, JMJD2A Tudor -29% and ALOX12 inh -19%.
For COCc1c(C(=O)OCC(=O)c2ccc[nH]2)oc2ccccc12 the results were HP1b chromo inh 10%, JMJD2A Tudor -25% and ALOX12 inh -19%.
Cc1ccccc1Cc1c(C)nc2c(C(=O)NCCc3noc(-c4ccncc4)n3)cnn2c1C was read as ALOX12 inh 7%.
`CCN(CC)S(=O)(=O)c1ccc(/C=C/C(=O)Nc2ccc(N3CCOCC3)cc2)cc1` gave HP1b chromo inh -18%, G9a block 45µM*, Sfp PPTase inh 9%, BAZ2B block inconclusive, JMJD2A Tudor inconclusive and ALOX12 inh -8%.
`CCN(CC)CCN(CC)Cc1ccccc1Br` gave HP1b chromo inh 35%, G9a block 50µM*, Sfp PPTase inh 4%, BAZ2B block -12%, JMJD2A Tudor -2% and ALOX12 inh inconclusive.
For Cn1cnnc1Sc1nc2c(c(=O)n(C)c(=O)n2C)n1Cc1ccc(Br)cc1 the results were ALOX12 inh -15%.
O=C(Cc1ccccc1)Nc1cccc(N2C(=O)C=CC2=O)c1 was read as HP1b chromo inh inconclusive, G9a block 0.35µM*, Sfp PPTase inh -86%, BAZ2B block inconclusive, JMJD2A Tudor 20µM* and ALOX12 inh -23%.
CN(C)c1ccc(C(CNC(=O)COc2ccc(Cl)cc2)N2CCOCC2)cc1 (stereo unspecified) was read as HP1b chromo inh 16%, G9a block inconclusive, BAZ2B block -34%, JMJD2A Tudor -12% and ALOX12 inh -14%.
Screening O=c1oc(-c2ccc(O)c(O)c2)cc2cccc(O)c12 returned HP1b chromo inh -21%, JMJD2A Tudor inconclusive and ALOX12 inh 4.5µM*.
Screening CCOC(=O)C1=C(C)N(CCCCCC(=O)O)C(=O)NC1c1ccccc1Cl (stereo unspecified) returned HP1b chromo inh 34%, G9a block 56µM*, Sfp PPTase inh inconclusive, BAZ2B block inconclusive, JMJD2A Tudor -18% and ALOX12 inh -10%.
For Cc1ccc(NC(=S)C2=C(O)c3sccc3N(C)S2(=O)=O)cc1 the results were HP1b chromo inh 6%, G9a block 18µM*, Sfp PPTase inh -28%, BAZ2B block -39%, JMJD2A Tudor -26% and ALOX12 inh inconclusive.
For CN(C)c1cccc(C(=O)NC2CCN(c3cc(-c4ccc(Cl)cc4)[nH]n3)C2)c1 (stereo unspecified) the results were ALOX12 inh 22%.
Screening N[C@@H](Cc1c[nH]c2ccccc12)C(=O)O returned G9a block 8.4µM*!, Sfp PPTase inh inconclusive and BAZ2B block 50µM*.
Cc1ccccc1NS(=O)(=O)c1cc2c(cc1C)N(C)CCO2 was read as HP1b chromo inh 14%, G9a block -19%, Sfp PPTase inh 6%, BAZ2B block inconclusive, JMJD2A Tudor -20% and ALOX12 inh 4%.
`O=C(O)CCCNS(=O)(=O)c1cccc(Cl)c1` gave ALOX12 inh 1%.
